According to PubChem BioAssay AID1159580 (chemical genetic matrix, 2015):
“And” between values parts separate entries of the source, which are not always exact repeats. Identical values can stand only once. The whole screen tested about 5,500 compounds, of which about 2,000 (36%) were called active. Another 18% or so got no clear call; they are omitted. Cut-off read from the data, not from the text of the source: active = normalized growth mostly below about 0.91 (no sharp cut-off); inconclusive = no clear call, values can overlap the other calls; inactive = mostly above about 0.92. This is one part of the list.

Assay: chemical genetic growth profiling, strain panel (AID 1159580);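 note: tested at 20 µM; growth read once vehicle control cultures reached saturation at 30 °C; 1 = growth at the plate median or of vehicle wells; lower values mean less growth of the strain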
Details: S. cerevisiae deletion strains, growth OD

Measured: normalized growth

C#CCN(C)Cc1ccccc1
inactive: locus YAL013W, strain DEP1, hits give low values 0.994 | locus YAL021C, strain ccr4, hits give low values 1.03 | locus YAL026C, strain drs2, hits give low values 1.02 | locus YAL030W, strain snc1, hits give low values 0.999 | locus YAL040C, strain CLN3, hits give low values 0.998 | locus YBL061C, strain skt5, hits give low values 0.984 | locus YBR009C, strain hhf1, hits give low values 0.982 | locus YBR021W, strain FUR4, hits give low values 1.02 | locus YBR023C, strain chs3, hits give low values 0.997 | locus YBR171W, strain sec66, hits give low values 1.04 | locus YBR229C, strain ROT2, hits give low values 1 | locus YBR231C, strain swc5, hits give low values 1.01 | locus YBR279W, strain paf1, hits give low values 0.977 | locus YCL011C, strain gbp2, hits give low values 1 | locus YCL016C, strain dcc1, hits give low values 0.962 | locus YCL029C, strain bik1, hits give low values 1.02 | locus YCL061C, strain MRC1 (second series), hits give low values 1 | locus YCL069W, strain vba3, hits give low values 1.02 | locus YCR088W, strain abp1, hits give low values 1.04 | locus YDL005C, strain med2, hits give low values 1.02 | locus YDL035C, strain GPR1, hits give low values 0.997 | locus YDL040C, strain nat1, hits give low values 1.02 | locus YDL074C, strain BRE1, hits give low values 0.991 | locus YDL101C, strain DUN1, hits give low values 1.01 | locus YDL134C, strain PPH21, hits give low values 1 | locus YDL185W, strain tfp1, hits give low values 1.01 | locus YDL192W, strain arf1, hits give low values 1.02 | locus YDR001C, strain nth1, hits give low values 1.01 | locus YDR069C, strain doa4, hits give low values 0.955 | locus YDR101C, strain arx1, hits give low values 1.02 | locus YDR137W, strain rgp1, hits give low values 0.98 | locus YDR159W, strain sac3, hits give low values 0.933 | locus YDR162C, strain NBP2, hits give low values 1 | locus YDR195W, strain ref2 0.988 | locus YDR297W, strain sur2, hits give low values 0.998 | locus YDR318W, strain mcm21, hits give low values 1.03 | locus YDR334W, strain swr1, hits give low values 1.02 | locus YDR335W, strain msn5, hits give low values 0.996 | locus YDR363W, strain ESC2, hits give low values 0.949 | locus YDR388W, hits give low values 1.02 | locus YDR392W, strain spt3, hits give low values 0.958 | locus YDR502C, strain sam2, hits give low values 1.01 | locus YEL003W, strain gim4, hits give low values 1.04 | locus YEL037C, strain rad23, hits give low values 1.03 | locus YEL061C, strain CIN8 (second series), hits give low values 1.02 | locus YEL061C, strain CIN8, hits give low values 0.99 | locus YER002W, strain NOP16, hits give low values 1.02 | locus YER015W, strain faa2, hits give low values 1 | locus YER016W, strain bim1, hits give low values 0.979 | locus YER110C, hits give low values 1.01 | locus YER111C, strain swi4, hits give low values 1.01 | locus YER155C, strain BEM2 (second series), hits give low values 1.01 | locus YER155C, strain BEM2, hits give low values 1 | locus YER167W, strain BCK2, hits give low values 1 | locus YFR010W, strain ubp6, hits give low values 1.04 | locus YGL078C, strain dbp3, hits give low values 1.01 | locus YGL086W, strain mad1, hits give low values 0.998 | locus YGL167C, strain pmr1, hits give low values 0.987 | locus YGL173C, strain kem1, hits give low values 1.05 | locus YGL227W, strain vid30, hits give low values 1.01 | locus YGL240W, strain doc1, hits give low values 0.977 | locus YGL248W, strain PDE1, hits give low values 1 | locus YGL253W, strain hxk2, hits give low values 1.02 | locus YGR078C, strain PAC10, hits give low values 0.995 | locus YGR135W, strain pre9, hits give low values 1.02 | locus YGR252W, strain gcn5, hits give low values 0.965 | locus YHR013C, strain ard1, hits give low values 1 | locus YHR027C, strain rpn1, hits give low values 1.02 | locus YHR030C, strain SLT2, hits give low values 0.992 and 0.966 | locus YHR079C, strain IRE1 (second series), hits give low values 1.03 | locus YHR079C, strain IRE1, hits give low values 0.927 | locus YHR094C, strain hxt1, hits give low values 1.02 | locus YHR129C, strain ARP1, hits give low values 0.996 | locus YHR142W, strain chs7, hits give low values 1.06 | locus YHR200W, strain rpn10, hits give low values 1.01 | locus YIL066C, strain RNR3, hits give low values 0.992 | locus YIL073C, strain SPO22, hits give low values 1.06 | locus YIL125W, strain kgd1, hits give low values 1.01 | locus YIR030C, strain dcg1, hits give low values 1.01 | locus YJL092W, strain hpr5, hits give low values 1.02 | locus YJL095W, strain BCK1 (second series), hits give low values 1.01 | locus YJL095W, strain BCK1, hits give low values 0.99 and 0.98 | locus YJL115W, strain asf1, hits give low values 1.01 | locus YJL129C, strain trk1, hits give low values 1.03 | locus YJL134W, strain LCB3, hits give low values 1 | locus YJL154C, strain vps35, hits give low values 1.01 | locus YJL164C, strain tpk1, hits give low values 1.01 | locus YJL166W, strain qcr8, hits give low values 1.03 | locus YJL168C, strain set2, hits give low values 1.01 | locus YJL187C, strain SWE1 (second series), hits give low values 1 | locus YJL187C, strain SWE1, hits give low values 1.01 | locus YJR043C, strain POL32, hits give low values 0.997 | locus YJR066W, strain TOR1, hits give low values 0.936
